Most compounds without a hit are left out; they make up all but 6.1% or so of the library.
D1 agonist: agonists of human D1 dopamine receptor; HEK293 T-REx D1 cells, calcium flux, agonist mode; activation, % at 2 µM; hit rate 1% among 360,000; in the data active means activation above about 30%; further: 0% is about no effect
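Inducible HEK293 T-REx D1 cells, force-coupled to calcium signalling, were plated at 4000 cells/well with tetracycline and held overnight at 30 C. After no-wash calcium dye loading, compound-evoked calcium rise over 180 s flagged agonists.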
D1 antag: antagonists of human D1 dopamine receptor. HEK293 TREx D1 cells, calcium flux, dopamine EC80; active compounds read low. hit rate 3.2% among 360,000. activity change, negative = inhibition, % at 10 µM; in the data active means activity change below about -30%; further: on the % scale 0 is the no-effect control and ±100 the full control effect
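Inducible Hek293 Trex D1 cells (tetracycline, overnight, 30 C). Calcium dye 30–90 min RT. Antagonist mode: EC80 dopamine added after 180 s compound read.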
D1 PAM: enhances dopamine response at the human D1 receptor | AID 504651 | HEK293 TREx D1 cells, calcium flux, dopamine EC20 potentiation | potentiation, % at 10 µM | P21728 | hit rate 0.036% among 360,000; in the data active means potentiation above about 30%; further: 0% is about no effect
DRD3 antagonist: antagonists of human D3 dopamine receptor; P35462; D3R cells, DiscoveRx beta-arrestin luminescence, antagonist mode; active compounds read low; max response, negative = inhibition, %; hit rate 2.5% among 360,000; AID 652054; in the data active means max response below about -50%; inconclusive means no clear call, values can overlap the other calls; further: on the % scale 0 is the no-effect control and ±100 the full control effect
Target sequence (P35462 whole entry, looked up): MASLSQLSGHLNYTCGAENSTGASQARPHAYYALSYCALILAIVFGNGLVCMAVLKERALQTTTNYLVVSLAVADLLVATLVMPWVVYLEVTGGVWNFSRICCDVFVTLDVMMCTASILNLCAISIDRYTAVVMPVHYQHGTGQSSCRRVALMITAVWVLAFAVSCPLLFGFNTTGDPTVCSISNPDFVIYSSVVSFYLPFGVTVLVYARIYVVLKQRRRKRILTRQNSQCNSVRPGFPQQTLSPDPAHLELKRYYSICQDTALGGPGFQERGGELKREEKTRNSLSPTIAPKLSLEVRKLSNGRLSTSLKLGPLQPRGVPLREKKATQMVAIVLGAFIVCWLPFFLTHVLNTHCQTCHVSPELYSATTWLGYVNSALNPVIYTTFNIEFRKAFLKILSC
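Cells plated overnight at 1500 cells/well, then exposed to library compounds with dopamine controls for 90 minutes at 37 degrees C. DiscoveRx reagent added for 30–60 minutes at room temperature; luminescence read, quantitative HTS format.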
DRD3 agonist: activates the human D3 dopamine receptor; P35462; D3R DiscoveRx beta-arrestin cells, luminescence, 90 min; max activation, %; hit rate 0.58% among 410,000; AID 652048; in the data active means max activation above about 30%; further: 0% is about no effect
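Agonist mode: compounds and dopamine controls were applied to plated cells for 90 min at 37 degrees C after an overnight attachment at 1500 cells/well. Luminescent read-out followed 30 - 60 minutes at room temperature with DiscoveRx detection reagent.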
* = called active by the depositor; ? = inconclusive; . = no result given.

SMILES	D1 agonist	D1 antag	D1 PAM	DRD3 antagonist	DRD3 agonist
Cc1ccc(NC(=O)c2ccc3c(c2)NC(=O)c2ccccc2S3)cc1	3	-23	-6	.	-7
O=c1oc2ccc3ccccc3c2cc1-c1nnc(Nc2ccccc2)s1	10	9	3	.	1
CCOc1cc(CNCc2ccccc2)ccc1OCc1ccc(Cl)cc1	35*	-20	3	7	-11
CCCCN(CC)CCNc1c(NC2CCN(C(=O)OCC)CC2)c(=O)c1=O	2	-63*	.	8	0
COCCn1c(=NC(=O)CSCC(=O)N2CCOCC2)sc2ccccc21	0	-46*	-5	-4	2
Cc1ccc(C(=O)N2CCN(c3cccc(Cl)c3)CC2)cc1C	2	-32*	-1	30	10
CCC1CCc2c(sc(NC(=O)C3CC=CCC3C(=O)O)c2C#N)C1 (stereo unspecified)	1	-7	-9	0	33*
Cn1c(SCc2ccccc2)nc2ccsc2c1=O	4	0	-1	11	35*
O=C1O[C@@H]2[C@@H](O)[C@H](O)O[C@@H]2[C@H]1O	.	.	.	.	-7
CCOC(=O)C1(Cc2cccc(Cl)c2)CCCN(C(=O)c2cn[nH]c2)C1 (stereo unspecified)	0	-1	-1	-4	2
Cc1ccc(N(C)C(CNS(=O)(=O)c2ccccc2)c2ccccc2)cc1 (stereo unspecified)	3	-48*	-1	.	1
O=C(Cn1cncn1)c1ccc(Cl)cc1	1	8	-6	-80*	2
COc1ccc(C(=O)NCC(c2ccc(N(C)C)cc2)N2CCc3ccccc32)cc1OC (stereo unspecified)	3	-1	0	.	-12
O=C(N/N=C/c1cc2c3c(c1O)CCCN3CCC2)c1ccccc1O	31*	-13	-6	6	-8
CCOC(=O)C1CCCN(Cc2ccc3c(c2)OCO3)C1 (stereo unspecified)	0	10	-8	-100*	-32
Cc1cc(=O)oc2cc(OCCSCCN3CCCCC3)ccc12	1	-37*	-4	-66*	-12
COC(=O)c1ccccc1NC(=O)C1CCN(C(=O)c2ccc(OC)cc2)CC1	1	-33*	-13	20	1
COc1cc2c(-c3cccc(Cl)c3)nc3c(c(C)nn3-c3ccccc3)c2cc1OC	3	7	-1	.	10
Cn1c(-c2ccc(Br)cc2)cnc1NCc1cccnc1	0	-1	-1	-62*	-3
CSc1ccc(CCNC(=O)Cn2ncn3c(cc4ccccc43)c2=O)cc1	2	6	-6	.	12
Cc1ccc(C(=O)CNc2ccccc2)cc1	3	-4	1	-17	7
COc1ccc(OC)c(CN2CCCC(C(=O)N3CCCCC3)C2)c1 (stereo unspecified)	2	3	-3	-77*	-30
CCOC(=O)COc1ccc(C)cc1C(=O)c1ccn2nc(-c3ccc(Cl)cc3)cc2n1	0	6	-3	.	0
O=C(CCNC(=O)c1ccc(Br)cc1)NCC1COc2ccccc2O1 (stereo unspecified)	9	-41*	2	10	-8
CCN(CC)c1ccc2cc(-c3nc4ccccc4n3C)c(=O)oc2c1	278*	-15	-2	10	4
SMILES	D1 agonist	D1 antag	D1 PAM	DRD3 antagonist	DRD3 agonist
CS(=O)(=O)Nc1ccc(-c2nc3ccccc3s2)cc1	6	-18	-1	.	6
Cc1cccc(C(=O)NNC(=O)c2c(O)c3ccccc3n(C)c2=O)c1	17	2	0	58	30*
Cc1ccc(Nc2ccc(C(N)=O)cc2[N+](=O)[O-])cc1C	1	-53*	-12	-17	-5
O=C(CN1CC(=O)Nc2ccccc21)Nc1ccc(F)c(F)c1	1	-39*	-15	-3	-3
COc1ccc(/C=N/NC(=O)Cn2nc([N+](=O)[O-])cc2C)c(OC)c1OC	3	-11	-7	-14	-6
CC(=O)N(Cc1ccc(F)cc1)C1=C(NCCc2ccccc2)C(=O)c2ccccc2C1=O	0	-7	-7	-54*	4
CN(C)S(=O)(=O)N1CCC(Oc2ccc(C(=O)NC3Cc4ccccc4C3)cc2)CC1	16	-11	-4	0	5
CN1CCN(C(=O)CCCN2C(=O)/C(=C/c3ccccc3)SC2=S)CC1	7	-30	-14	-25	-5
Cc1ccc(C)c(OCCCN2CCc3ccccc3C2)c1	0	-3	-14	-89*	-12
COc1cccc(C(=O)N2CCCCC2CCN2CCCCC2)c1 (stereo unspecified)	4	-5	-2	.	-23
c1ccc2c(c1)ccc1ccccc12	.	.	.	-9	0
CN(C)c1ccc(C2N3CC4(C)CN2CC(C)(C3)C4O)cc1 (stereo unspecified)	-1	1	-1	3	4
COC(=O)c1cccc(NC(=O)NC(=O)c2ccc(Cl)cc2)c1	5	-16	-1	5	-8
Cc1cccc(CC(=O)NCCc2csc(-c3ccc(C(F)(F)F)cc3)n2)c1	4	-13	1	.	10
CC1=CC(C)(C)NC(=S)N1c1cc(C)cc(C)c1	-3	-51*	3	3	7
CCC1CN(C(=O)Nc2cc(Cl)c(OC)cc2OC)c2ccccc2O1 (stereo unspecified)	3	-25	3	.	0
CCOC(=O)Nc1sc2c(c1C#N)CCC(C)C2 (stereo unspecified)	0	-11	2	1	4
C=CCN1CCCC1CNC(=O)c1cc(S(N)(=O)=O)cc(OC)c1OC (stereo unspecified)	.	.	.	.	-19
CN(C)c1ccc(NC(=O)CCSc2nc(-c3ccco3)cc(C(F)(F)F)n2)cc1	1	-33*	-6	.	7
CCOc1ccc(N2CC(C(=O)Nc3ccccc3N3CCOCC3)CC2=O)cc1 (stereo unspecified)	5	-30*	-1	8	0
CCCOCc1ccc(O)c2ncccc12	1	10	12	-71*	-12
Cc1ccccc1C(=O)Nc1ccc(C(=O)N/N=C/c2ccc(O)cc2)cc1	0	0	-9	2	-32
CN(C(=S)Nc1ccccc1F)C1(c2ccccc2Cl)CCCCC1=O (stereo unspecified)	-1	9	0	7	30*
c1ccc2c(CNc3ccc(CNc4ncn[nH]4)cc3)cccc2c1	11	-46*	-7	?	-9
COc1ccccc1CNC(=O)CSc1nc(=O)[nH]c2c1CCC2	0	.	-2	.	8
Cc1nc(-c2cc(C#N)c(Sc3cccc(C(F)(F)F)c3)nc2C)cs1	30*	-55*	-2	14	3

Bioassay records (PubChem)
